KOR antag MB: blocks the human kappa opioid receptor, Maybridge compounds. 0.4% of 16,000 active. AID 652031. inhibition, % at 9 µM. P41145. OPRK1 cells, antagonist mode, fluorescence readout; in the data active = inhibition above about 50%
S1P1 agonist: S1P1 (human) receptor agonism; P21453; S1P1 agonist cell-based reporter assay; activation, % at 4.5 µM; 1.5% of 16,000 active; in the data active = activation above about 80%
TLR4-MyD88 inh: blocks binding of human TLR4 to MyD88; O00206; Cell-based TLR4-MyD88 binding inhibition assay; inhibition, % at 10 µM; 0.06% of 16,000 active; AID 811; in the data active = inhibition above about 45%
rat GALR2 agon: agonists of rat galanin receptor 2 (GALR2). 0.5% of 16,000 active. cell-based GALR2 agonist screen. activation, % at 10 µM. AID 833; in the data active = activation above about 15%
Target sequence (O08726 whole entry, looked up): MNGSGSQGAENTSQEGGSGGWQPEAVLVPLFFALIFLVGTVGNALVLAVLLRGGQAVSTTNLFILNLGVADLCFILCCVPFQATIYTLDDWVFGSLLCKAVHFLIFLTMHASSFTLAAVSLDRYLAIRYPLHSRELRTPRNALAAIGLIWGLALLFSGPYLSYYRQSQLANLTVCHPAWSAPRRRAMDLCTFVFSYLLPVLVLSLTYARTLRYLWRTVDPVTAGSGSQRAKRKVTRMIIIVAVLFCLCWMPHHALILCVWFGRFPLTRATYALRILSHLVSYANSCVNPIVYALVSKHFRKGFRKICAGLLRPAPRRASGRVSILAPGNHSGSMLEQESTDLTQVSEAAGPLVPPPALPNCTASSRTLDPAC
An asterisk follows results filed as active; · = no result shown. Shown are actives, neighbours in structure and some others; about 2.1% of the full set was active somewhere.

SMILES	KOR antag MB	S1P1 agonist	TLR4-MyD88 inh	rat GALR2 agon
Oc1ccccc1-c1cc(-c2cccs2)[nH]n1	-3.0	-9.4	-11.1	-7.5
COc1ccc(/C(N)=N/OC(=O)c2ccccc2)cc1OC1CCCC1	14.9	101.9*	2.9	-6.3
Cc1nc2sccn2c1C(=O)NN	0.8	4.2	6.4	-4.4
COc1ccc(C(=O)NC(=Nc2c(C)cccc2C)SC)cc1	2.0	101.1*	3.1	-9.6
C(=NCc1ccccc1)c1cccs1	17.1	-6.6	-4.0	-4.7
NC(=O)N/N=C/c1ccc(-c2cc(C(F)(F)F)cc(C(F)(F)F)c2)s1	3.7	97.5*	7.2	-6.2
O=C1NCCN1CCNS(=O)(=O)c1ccc(S(=O)(=O)c2ccccc2)s1	-0.2	83.5*	16.5	5.0
COc1ccc(-c2nc3cc4c(cc3o2)Oc2ccccc2N4)cc1	79.2*	56.9	29.1	5.1
COc1cccc(CC(=O)NNC(=O)c2cnn(-c3ccccc3)c2C)c1	-7.9	-7.4	4.2	-3.2
CCOC(=O)c1sc(COc2cccc(Cl)c2)nc1C	2.9	90.8*	-1.3	-6.9
O=S1(=O)CCN(Cc2cc3ccccc3s2)CC1	2.7	-9.2	1.6	35.6*
Cc1cc(-c2nnc(-c3cccc(C(F)(F)F)c3)o2)no1	17.5	80.0*	-1.5	-3.2
N#CCSC1=CC(=O)CC(c2ccccc2)S1 (stereo not drawn)	-40.3	90.5*	3.7	-0.5
S=c1nn[nH]n1C1CCCCC1	1.4	2.3	-4.3	-6.2
O=[N+]([O-])c1c(Sc2ccc(Cl)cc2)ccc2nsnc12	69.1*	-6.1	-25.8	11.4
COc1ccc(SCCc2nnc(-c3ccccc3)o2)cc1	3.5	10.2	-0.1	-6.7
CC(NC(=S)N/N=C/c1cc(Cl)cc(Cl)c1O)c1ccccc1 (stereo not drawn)	-11.5	-16.9	-50.9	26.8*
Cc1noc(NC(=O)NC(=O)c2cc(F)c(N(C)C)c(F)c2)c1C	0.3	19.1	10.2	35.7*
CCOC(=O)c1cc(C(=O)OC)c(C)nc1N1CCC(NC2CCCCC2O)CC1 (stereo not drawn)	91.7*	-3.5	-6.1	-6.0
Cc1cc(NS(=O)(=O)c2ccc(Cl)s2)no1	1.0	15.0	-5.0	-4.8
Cc1nc2ccccn2c1C(=O)NNS(=O)(=O)c1sc2ccc(Cl)cc2c1C	-2.7	100.4*	-3.3	-6.0
COc1ccc(C(=O)N/N=C(/C(=O)O)c2ccccc2)cc1	8.6	-10.9	5.2	-3.0
CC(=O)Oc1cccc([N+](=O)[O-])c1	3.7	6.7	3.8	-8.9
CCOC(=O)/C(=N\O)C1=CSC2=NNC(C)(C)N12	24.8	94.2*	5.8	-1.0
O=S(=O)(Cc1ccc(Cl)cc1)NCc1cccnc1	-8.4	-14.8	-2.5	27.2*
SMILES	KOR antag MB	S1P1 agonist	TLR4-MyD88 inh	rat GALR2 agon
Oc1c(Cl)cc(Cl)cc1/C=N/NC(=S)NNc1ccccc1	10.6	53.7	4.7	-2.8
N#C/C(=N\Nc1ccc(OC(F)(F)F)cc1)C(=O)c1ccsc1	-1.1	106.8*	-2.2	-10.3
CCOC(=O)c1sc(-c2ccccc2)nc1C	-11.3	97.1*	16.0	0.1
N/C(=N\OC(=O)c1c(F)cccc1F)c1cccc(-n2cccc2)c1	5.2	95.0*	2.1	-5.9
NC1=NNC(=O)/C1=C\c1cc([N+](=O)[O-])ccc1N1CCOCC1	10.6	-2.6	-9.2	24.9*
Cc1c(NCN2C(=O)CCC2=O)cc2c(c1[N+](=O)[O-])C(C)(C)CC2(C)C	-1.6	81.0*	-4.7	-9.9
O=[N+]([O-])c1cc(S(=O)(=O)NCc2ccco2)ccc1N/N=C/c1cccnc1	10.9	12.2	-31.2	-6.5
CC(=O)c1ccc(Cl)c(N=Cc2cc(Br)cc(Br)c2O)c1	19.8	-7.2	10.6	-8.1
O=S(=O)(OC(Cc1ccccc1)C(F)(F)F)c1cc(C(F)(F)F)cc(C(F)(F)F)c1 (stereo not drawn)	1.5	3.1	3.8	-7.3
Cc1cc(C(=O)Nc2c(-c3ccccc3)c(C(F)(F)F)nn2C)no1	12.9	-0.8	-11.9	-6.2
O=C(c1cc2ccccc2s1)N1CCN(C(c2ccccc2)c2ccccc2)CC1	-19.0	83.0*	-1.0	-1.3
CCOC(=O)C1CCN(C(=O)c2sc(-c3ccccc3)nc2C)CC1	3.8	4.7	0.7	-6.4
Cn1nc(C(F)(F)F)c(-c2ccccc2)c1N1C(=O)C2C3C=CC(C3)C2C1=O (stereo not drawn)	-36.1	86.0*	6.1	-6.5
CC(C)(C)CC(C)(C)NC(=O)c1ccc([N+](=O)[O-])cc1	21.3	-9.9	-11.2	-1.1
Cc1nc(-c2nc(CC(=O)NNC(=O)Nc3cccc(C(F)(F)F)c3)cs2)cs1	-21.3	67.8	·	-5.4
N#C/C(N)=C(/C#N)NCc1ccccc1Sc1ccc(Cl)cc1	7.2	36.6	-1.8	-6.5
Cc1noc(C)c1NC(=O)NC(=O)c1c(F)cccc1Cl	10.3	10.2	10.4	-4.9

Source: PubChem BioAssay (The Scripps Research Institute Molecular Screening Center)
